Screening data (PubChem)
VACV mCherry inh: inhibitors of vaccinia virus infection (mCherry reporter signal) | Vaccinia virus mCherry reporter infection, fluorescence | Potency, µM (highest dose often 36.5 µM), without a hit: at the top dose activity change, negative = inhibition, hits mostly inhibitors | 310,000 compounds, 0.63% hits | AID 720579; calls by dose curve; tested in A549 cells; also: potency is read from the fitted curve at half-maximal effect; nearly all actives have a fitted effect of over 35% in size
Sm TGR block: inhibitors of Schistosoma mansoni thioredoxin glutathione reductase. Q962Y6. purified TGR, DTNB reduction, TNB absorbance 405 nm. Potency, µM (doses to about 114 µM), for inactives: top-dose activity change, negative = inhibition, usual class: inhibitors. 360,000 compounds, 3% hits. AID 485364; also: potency is read from the fitted curve at half-maximal effect; nearly all actives have a fitted effect of over 60% in size
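First, TGR (20 nM dispensed) and NADPH were mixed with compound. Second, a 15 min room-temperature incubation followed. Third, further NADPH and then DTNB were added to start the reaction. Finally, TNB absorbance was monitored kinetically.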
VACV Venus inh: vaccinia inhibition (Venus reporter); 330,000 compounds, 0.46% hits; Potency, µM (doses to about 36.5 µM), for inactives: at the highest dose activity change, negative = inhibition, actives largely listed as inhibitors; Vaccinia virus Venus reporter expression, fluorescence; calls by dose curve; tested in A549 cells; also: potency is read from the fitted curve at half-maximal effect; nearly all actives have a fitted effect of over 30% in size
HCV inhibitor: HCV inhibition | Huh7.5.1 HCVcc-Cre infection, luciferase reporter, 44 h | Potency, µM (highest dose often 41.8 µM), inactives show at the top dose activity change, negative = inhibition, usual class: inhibitors | 340,000 compounds, 3.4% hits | AID 651820; also: potency is read from the fitted curve at half-maximal effect
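After 44 h co-culture of compound, cells and HCVcc-Cre (~0.5 moi), substrate is added for 15 min at room temperature and luciferase measured over 15 sec. Cells were seeded at 1,000/well and pre-cultured 4 h.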
HCMV inh: blocks human cytomegalovirus replication | 410,000 compounds, 4.5% hits | AID 1259415 | activity change, negative = inhibition, % at 57.5 µM | HFF cells, HCMV-luciferase reporter, 72 h; stronger effect = lower value; in the data active = activity change below about -60%; inconclusive = no clear call, values can overlap the other calls; inactive = above about -39%
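Luciferase read-out from HCMV-luciferase-infected HFFs (MOI 1 PFU/cell) 72 h post infection at 37C; compounds added after 16 h cell attachment; activity normalized between buffer-only basal and Salinomycin (10uM) inhibitor controls.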
FMDV inh: foot and mouth disease virus antiviral activity; FMDV antiviral cell-based qHTS; Potency, µM (titrated, usually from 57.9 µM), for inactives: top-dose activity change, negative = inhibition, actives largely listed as inhibitors; 410,000 compounds, 1.2% hits; calls by dose curve; tested in HEK293T cells; also: read-out not given here; potency is read from the fitted curve at half-maximal effect; nearly all actives have a fitted effect of over 45% in size
Active calls of the source: *; i = inactive; u = inconclusive; x = not tested or not shown; [ ] = another dose, or the depositor's remark. Most compounds without a hit are left out; they make up all but 9.3% or so of the library. Unless noted, calls follow the shape of the dose curve; as a rule, active = well fitted curve in the direction sought with a large enough effect; inconclusive = small, poorly fitted or top-dose-only effect, or another doubt; inactive = no such curve, though single readings can be large; an effect the other way counts as inactive or inconclusive. % is scaled to controls: 0 for no effect and ±100 for the full control effect.

SMILES	VACV mCherry inh	Sm TGR block	VACV Venus inh	HCV inhibitor	HCMV inh	FMDV inh
Cc1ccc(C(=O)Nc2cccc3ccccc23)cc1	x	-2%	x	-15%	3	47%
COc1cccc(C2Nc3cc(Cl)c(S(N)(=O)=O)cc3S(=O)(=O)N2)c1 (stereo not given)	-12%	2%	-3%	29%	38	-2%
CC(=O)c1cc(-c2ccccc2)n(CC(=O)N2CCN(C3CCCC3)CC2)c1C	-22%	40µM*	-12%	2%	-8	-18%
COCCNC(=O)c1c(N)n(-c2ccccc2)c2nc3ccccc3nc12	-21%	-23%	-17%	u	-21	x
C[C@]12c3[nH]c4ccccc4c3CCN1C(=O)C(CC(=O)NCC13CC4CC(CC(C4)C1)C3)C[C@@H]2C(=O)N1CCOCC1 (stereo not given in full)	-4%	x	u	u	-38	u
COCCCNC(=S)N1CCC(C(=O)c2ccc3c(c2)OCCO3)CC1	i	-2%	-10%	-18%	-38	-22%
O=C(CN1CCCCCC1)Nc1ccccc1Cl	x	-2%	x	7%	-30	10%
C[C@H](NS(=O)(=O)c1ccc(Cl)c(Cl)c1)C(=O)OCc1cc(=O)n2cc(Br)ccc2n1	-7%	-6%	-2%	10%	-6	-13%
Cc1cccc(CSc2nnnn2-c2ccccc2)c1	-3%[1.46 µM]	7%	-7%	-26%	23	3%
Cc1ccn2c(=S)[nH]nc2c1	i	x	0%	x	-67*	-11%
O=C(CSc1nnc(-c2ccccn2)o1)Nc1ccccc1C(F)(F)F	-5%	5%	-5%	10%	-9	18%
CCOc1ccc(C(=O)Nc2cccc(OCc3cc(=O)n4cc(C)sc4n3)c2)cc1	-5%	3%	3%	x	10	0%
CN(C)c1oc(-c2ccco2)nc1S(=O)(=O)c1ccc(Br)cc1	-18%	u	-5%	11%	u	25%
CCOC(=O)c1nc(Nc2ccc(Nc3ccccc3)cc2)c2ccccc2n1	x	-23%	x	11µM*	u	u
COc1ccc(Nc2nc(NC(C)(C)C)nc(N3CCCC3)n2)c(OC)c1	x	8%	x	5.6µM*	-89*	u
COc1ccc(N2CCN(CCCN)CC2)cc1	-8%	x	6%	10µM*	19	-19%
CC(=O)C(Cc1ccc(Cl)nc1)(Cc1ccc(Cl)nc1)C(C)=O	-1%	0%	0%	7%	43	-13%
O=C(NNS(=O)(=O)c1ccccc1)c1cccc(F)c1	x	56µM*	x	-1%	2	34%
O=C1c2ccccc2C(=O)C12OC2c1ccc(Cl)cc1Cl (stereo not given)	-14%	-15%	0%	-4%	-9	28µM*
Cc1noc(C)c1S(=O)(=O)N(C)C[C@@H]1OCc2cn(nn2)CCCC(=O)N([C@@H](C)CO)C[C@H]1C	i	x	-4%	x	20	2%
Cc1ccc(S(=O)(=O)c2nc(-c3ccco3)oc2NCC2CCCO2)cc1 (stereo not given)	-13%	8.9µM*	2%	4%	-26	21%
COc1cccc(OCCNS(=O)(=O)c2cccc([N+](=O)[O-])c2)c1	x	24%	x	-4%	-24	9%
NS(=O)(=O)c1ccc(CCNC(=O)C2CCCN2C(=O)c2cccs2)cc1 (stereo not given)	i	x	-8%	x	-10	-19%
Cc1nn(C)cc1CN1CCCC(C(=O)c2ccc(-c3ccccc3)cc2)C1 (stereo not given)	-3%	13%	-22%	4.5µM*	-66*	u
COCCNC(=O)c1ccc(-c2nc(CS(=O)(=O)c3ccccc3)c(C)o2)cc1	-11%	22µM*	3%	x	17	0%
COc1ccc(Nc2nc(N)nc(CN3CCOCC3)n2)cc1	i	0%	-13%	13%	12	17%
CC(C)[C@@H](C(=O)NC1CCCC1)N1C(=O)N2CCc3c([nH]c4ccccc34)[C@@]2(C)C1=O	-9%	-12%	-7%	u	23	u
